USP2a inh = USP2a (human) protease inhibition. O75604. USP2 core, Ub-CHOP2 coupled fluorogenic reporter, 485/531. Potency, µM (titrated, usually from 38.3 µM), usual class: inhibitors. 0.01% of 330,000 active. AID 463254
Target sequence (O75604 whole entry, looked up): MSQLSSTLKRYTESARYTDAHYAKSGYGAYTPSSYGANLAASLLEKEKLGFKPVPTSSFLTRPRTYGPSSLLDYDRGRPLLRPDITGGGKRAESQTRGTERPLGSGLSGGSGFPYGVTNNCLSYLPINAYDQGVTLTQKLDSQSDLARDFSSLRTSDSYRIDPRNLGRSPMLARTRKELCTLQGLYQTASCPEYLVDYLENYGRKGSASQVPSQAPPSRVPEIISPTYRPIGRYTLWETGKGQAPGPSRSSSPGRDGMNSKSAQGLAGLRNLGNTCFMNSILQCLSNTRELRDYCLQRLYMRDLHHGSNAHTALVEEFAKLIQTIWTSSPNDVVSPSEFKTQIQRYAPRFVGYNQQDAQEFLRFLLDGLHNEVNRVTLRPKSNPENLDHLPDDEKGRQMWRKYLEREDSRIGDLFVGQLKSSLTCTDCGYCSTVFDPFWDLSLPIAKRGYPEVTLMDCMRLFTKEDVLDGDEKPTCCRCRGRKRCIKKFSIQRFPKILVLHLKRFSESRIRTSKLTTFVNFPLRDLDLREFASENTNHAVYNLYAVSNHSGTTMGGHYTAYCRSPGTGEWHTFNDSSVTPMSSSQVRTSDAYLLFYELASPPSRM
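Cell-free coupled assay: 10nM USP2 core preincubated 30min RT with compound in Tris-HCl pH 8.0/CaCl2/CHAPS buffer, then 25nM Ub-CHOP2 and 25nM reporter substrate; fluorescence (Ex 485/Em 531) read after 60min RT, normalized to NEM inhibition, concentration-response curves fitted.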
D1 potentiator = potentiators of human D1 dopamine receptor; 0.036% of 360,000 active; P21728; HEK293 TREx D1 cells, calcium flux, dopamine EC20 potentiation; potentiation, % at 10 µM; AID 504651; in the data active = potentiation above about 30%
Eya2 phos inh = Eya2 (human) phosphatase inhibition. Potency, µM (top dose mostly 76.9 µM), hits mostly inhibitors. AID 488837. 0.006% of 330,000 active. O00167. recombinant Eya2, OMFP fluorescence dephosphorylation (OMFP is methylfluorescein phosphate)
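Eya2 (0.2 uM) preincubated 10 min at ambient with compound, then OMFP substrate added at 50 uM; 10 min reaction in 50 mM HEPES pH 7.5, 50 mM NaCl, 5 uM MgCl2, 0.05% BSA, 1 mM DTT. Fluorescence read at Ex 485/Em 525 nm.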
D1 ag = agonists of human D1 dopamine receptor; P21728; HEK293 T-REx D1 cells, calcium flux, agonist mode; activation, % at 2 µM; 1% of 360,000 active; in the data active = activation above about 30%
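Agonism was scored from calcium flux recorded over 180 s (1 read/s) after pintool compound addition, following a 10-cycle baseline. Cells were inducible force-coupled HEK293 TREx D1, plated overnight at 30 C and loaded with no-wash calcium dye.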
GALK inhibitor = blocks human galactokinase activity. Potency, µM (titrated, usually from 57.5 µM), usual class: inhibitors. Purified GALK, Kinase-Glo residual ATP luminescence. P51570. 0.007% of 270,000 active
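Quantitative HTS: GALK 5 nM, ATP 35 uM, galactose 100 uM, 1 h room temperature, then luciferase-based ATP detection.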
D1 antagonist = human D1 dopamine receptor antagonism; HEK293 TREx D1 cells, calcium flux, dopamine EC80; stronger effect = lower value; activity change, negative = inhibition, % at 10 µM; 3.2% of 360,000 active; in the data active = activity change below about -30%
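Tetracycline-induced HEK293 T-REx cells with force-coupled D1 receptor were loaded with a no-wash calcium dye. Compound was added after a 10 s baseline and read kinetically for 180 s; EC80 dopamine was then added and calcium flux followed another 180 s.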
A number is an active result; – = inactive; · = no result given. A selection: hits, their analogues and other compounds. The true share with any hit is near 3.9%. Unless noted, calls follow the shape of the dose curve; as a rule, active = well fitted inhibition curve with a large enough effect; inconclusive = small, poorly fitted or top-dose-only effect, or effect the other way; inactive = flat fitted curve, though single readings scatter.

SMILES | USP2a inh | D1 potentiator | Eya2 phos inh | D1 ag | GALK inhibitor | D1 antagonist
COc1ccc(/C=C/c2cc(C(=O)O)c3ccccc3n2)cc1 | – | – | – | – | · | -33
Cc1cccc2sc(N(CCCN(C)C)C(=O)c3ccc(C(=O)c4ccccc4)cc3)nc12 | – | – | – | – | – | -31
N#CC1(Nc2ccccc2)C(=O)Nc2ccccc21 (stereo not drawn) | – | – | – | – | – | –
COc1ccc(CNC(=O)CN(C)Cc2ccccc2F)cc1OC | – | – | – | – | – | -35.5
O=C(Nc1ccccc1F)c1ccc(-c2ccccc2)s1 | · | – | · | – | · | –
O=C(O)CCCC(=O)Nc1ccc(Br)cc1 | – | – | – | – | – | –
CCCCOC(=O)c1cccc(NC(=O)/C=C/c2ccccc2Cl)c1 | · | – | · | – | · | –
O=C(CNC(=O)C(c1ccccc1)c1ccccc1)N/N=C\c1cccc(O)c1 | – | – | – | 51.5 | – | –
COc1cc(C)ccc1OCCCOc1ccccc1Cl | – | – | – | – | – | –
COc1ccc(OC)c(CCNC(=O)c2cc3c(-c4ccccc4F)nn(C)c3s2)c1 | · | – | · | – | · | –
CCCC(=O)OCCNc1cc(Sc2nc3ccccc3[nH]2)c2nonc2c1[N+](=O)[O-] | – | – | – | – | – | -49
COc1ccccc1CNc1ncnc2sccc12 | – | – | – | 31.0 | – | -30.8
Cc1ccc(C)c(C(C)NC(=S)NCc2ccc(F)cc2)c1 (stereo not drawn) | – | – | – | 93 | – | –
CCOC(=O)C1=C(C)N(c2ccc(C)cc2)C(=O)/C1=C\c1ccc(O)c(OC)c1 | – | – | – | – | – | –
COc1ccc(N2CC(NC(=O)Cc3cccs3)CC2=O)cc1 (stereo not drawn) | · | – | · | – | · | ·
CC(=Nc1ccccc1O)c1sc2ccccc2c1O | – | – | – | 48 | – | –
CCOc1ccc2[nH]c(=O)c(C(c3nnnn3Cc3ccco3)N3CCN(C)CC3)cc2c1 (stereo not drawn) | – | – | – | – | 1µM | –
COc1ccc(-c2noc(CSCC(=O)Nc3cccc(C(F)(F)F)c3)n2)cc1OC | · | – | · | – | · | –
CC(C)(C)n1nnnc1C(c1cccnc1)N1CCN(c2ccccc2)CC1 (stereo not drawn) | – | – | – | – | – | –
CCOc1ccc(C(=O)NCCN2CCOCC2)cc1 | – | – | – | – | – | –
CCCCCn1nc(C(=O)N2CCc3ccccc32)c2ccccc2c1=O | – | – | – | – | · | -51
CC(C)(C)c1ccc(C(=O)NC(=S)Nn2cnnc2)cc1 | – | – | – | – | – | -32.0
CCc1ccc(/C=C2\Oc3cc(OS(C)(=O)=O)ccc3C2=O)cc1 | – | – | – | – | – | –
O=C1COc2ccc(C(=O)COC(=O)Cc3c(F)cccc3Cl)cc2N1 | – | – | – | – | · | -30.8
Cc1ccc(S(=O)(=O)N2CCCCC2)cc1NC(=O)C1=NN(c2ccccc2)C(=O)CC1 | – | – | – | – | · | -44
SMILES | USP2a inh | D1 potentiator | Eya2 phos inh | D1 ag | GALK inhibitor | D1 antagonist
Cc1ccc(S(=O)(=O)/N=C2\C(=O)c3ccccc3C([O-])=C2n2cc[n+](CCC(C)C)c2)cc1 | – | – | – | – | – | –
O=C1c2ccccc2C(Nc2ccccc2F)N1c1cccnc1 (stereo not drawn) | – | · | – | – | – | -34.8
CCn1nc(C)cc1C(=O)N1CCCC(C(=O)c2ccc(Oc3ccccc3)cc2)C1 (stereo not drawn) | – | – | – | – | – | -35
Fc1cccc(Nc2cc(-n3cccn3)ncn2)c1 | – | – | – | – | – | -44.6
Cc1c(C(=O)N2CCOCC2)c(S(=O)(=O)Nc2cccc(F)c2)c(C)n1C | – | – | – | – | – | –
Cc1nc2ccc([N+](=O)[O-])cc2c(=O)n1Cc1ccc(Cl)cc1 | – | – | – | – | – | –
CC(=O)c1cc(NC(=O)c2ccc(Cl)cc2)c(=O)oc1/C=C/N(C)C | – | – | – | 108 | – | –
Cc1ccc(/C=N/NC(=O)Cn2cnc3ccccc32)cc1 | – | – | – | – | – | -43
COc1ccc(C(CC(=O)Nc2ccc(Br)cn2)N2Cc3ccccc3C2=O)cc1 (stereo not drawn) | · | – | · | – | · | –
Cc1ccc(OCCSCc2nc3ccccc3[nH]2)cc1 | – | · | – | · | – | ·
CN1CCN(c2ccc(NC(=S)NC(=O)c3cccc4c(Br)cccc34)cc2)CC1 | – | – | – | – | – | -37
CC(=O)c1ccc(NC(=O)c2nc(-c3ccccc3)n(-c3ccc(C)cc3)n2)cc1 | · | – | · | – | · | –
O=S(=O)(Nc1cccnc1)c1ccc(Cl)c(C(F)(F)F)c1 | · | – | · | – | – | -37.7
O=C(Cn1cc(S(=O)(=O)c2ccccc2)c(=O)c2cc(Cl)ccc21)Nc1ccc2c(c1)OCO2 | · | – | · | – | · | –
Cc1cc(C)c(Cn2c3ccccc3c3cnn(CC(=O)N4CCCCC4)c(=O)c32)c(C)c1 | · | – | · | – | · | –
O=C(c1ccc2c(c1)N(Cc1ccc(F)cc1)C(=O)c1ccccc1S2(=O)=O)N1CCCCCC1 | · | – | · | – | · | –
COc1ccc(NC(=O)CN2CCC(n3c(C)nc4cc(F)ccc43)CC2)c(OC)c1 | – | – | – | – | – | –
Cc1ccc(Sc2ccc(NC(=O)CCl)cc2)c(C)c1 | – | – | – | – | – | -73
O=C(c1ccc(-c2ccccc2)cc1)N1CCN(Cc2ccccn2)CC1 | – | – | – | – | – | -31.5
CC(C)c1ccc(NC(=O)CSC2=Nc3ccccc3C3=NC(CC(=O)NCCc4ccccc4)C(=O)N23)cc1 (stereo not drawn) | · | – | · | – | · | –
CCOc1nc(NC(=O)NS(=O)(=O)c2ccccc2F)nc(-c2ccccc2)n1 | – | – | – | – | – | -31
COc1ccc2cc1Oc1ccc(cc1)C[C@H]1c3c(cc4c(c3Oc3cc5c(cc3OC)CCN(C)[C@@H]5C2)OCO4)CCN1C | – | – | – | – | – | -37.3
CCCc1ccc(S(=O)(=O)N2CCC(c3nnc(-c4cccc(C)c4)o3)CC2)cc1 | · | – | · | – | · | –
O=C1C=C(c2ccc(-c3ccccc3)cc2)C[C@@H](c2ccc(Cl)cc2)C1 | – | – | – | – | · | -36
COC(=O)C(NS(=O)(=O)c1ccc(C)cc1)c1ccccc1 (stereo not drawn) | – | – | – | – | – | –
COc1ccc(N2CCN(C(=O)c3ccc(C)c(NC(=O)c4nsc5ccccc45)c3)CC2)cc1 | · | – | · | – | · | –
O=c1c2sc3ccccc3c2n(Cc2ccc(F)cc2)c(=O)n1Cc1ccccc1 | · | – | · | – | · | –
CCOC(=O)c1[nH]c(Cc2[nH]c(C(=O)OCC)c(C)c2CCC(=O)OC)c(CCC(=O)OC)c1C | – | – | – | – | – | -55
O=C(CNC(=O)C(c1ccccc1)c1ccccc1)N/N=C/c1ccc(O)cc1O | – | – | – | – | – | –
Cc1ccc(C(=O)N2CCN(Cc3ccc4c(c3)OCO4)CC2)cc1[N+](=O)[O-] | – | – | – | – | – | –
